# Measured values reported in the supplement of paper PMC8728848.
# Shown is part of a subset that was picked to be rich in the strongest signals.
# Experiments:
# Assay in all cases: glycan array binding signal (z-score within array); higher = stronger binding
# Details in all cases: glycan notation: IUPAC condensed, linker removed
# [1] = system: Gal(b1-4)GlcNAc(b1-3)Gal(b1-4)GlcNAc(b1-3)Gal(b1-4)GlcNAc
# Procedure, shortened: (§1)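 The binding signal is a Z-score computed within each array and averaged over linkers. Arrays of the same protein sequence at different concentrations or buffers were also averaged together. Data originate from 3228 arrays in the Consortium for Functional Glycomics database, kept only where the protein sequence was available.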
# [2] = system: Gal(b1-4)GlcNAc(b1-6)[Gal(b1-3)]GalNAc
# Procedure, shortened: as §1
# [3] = system: Gal(b1-4)GlcNAc(b1-3)Gal(b1-4)GlcNAc(b1-3)Gal(b1-4)GlcNAc(b1-3)Gal(b1-4)GlcNAc(b1-3)Gal(b1-4)GlcNAc(b1-2)Man(a1-3)[Gal(b1-4)GlcNAc(b1-3)Gal(b1-4)GlcNAc(b1-3)Gal(b1-4)GlcNAc(b1-3)Gal(b1-4)GlcNAc(b1-3)Gal(b1-4)GlcNAc(b1-2)Man(a1-6)]Man(b1-4)GlcNAc(b1-4)[Fuc(a1-6)]GlcNAc
# Procedure, shortened: as §1
# [4] = system: Gal(b1-4)GlcNAc(b1-3)Gal(b1-4)GlcNAc(b1-3)GalNAc
# Procedure, shortened: as §1
# [5] = system: Gal(b1-4)GlcNAc(b1-3)Gal(b1-4)GlcNAc
# Procedure, shortened: as §1
# [6] = system: Gal(b1-4)GlcNAc(b1-3)Gal(b1-4)[Fuc(a1-3)]GlcNAc(b1-3)Gal(b1-4)[Fuc(a1-3)]GlcNAc
# Procedure, shortened: as §1
# [7] = system: Gal(b1-4)GlcNAc(b1-3)GalNAc
# Procedure, shortened: as §1
# [8] = system: Gal(b1-4)GlcNAc(b1-3)[Fuc(a1-3)GlcNAc(b1-6)]Gal(b1-4)Glc
# Procedure, shortened: as §1
# [9] = system: Gal(b1-4)GlcNAc(b1-3)Gal(b1-4)GlcNAc(b1-3)Gal(b1-4)GlcNAc(b1-3)Gal(b1-4)GlcNAc(b1-3)Gal(b1-4)GlcNAc(b1-3)Gal(b1-4)GlcNAc(b1-2)Man(a1-3)[Gal(b1-4)GlcNAc(b1-3)Gal(b1-4)GlcNAc(b1-3)Gal(b1-4)GlcNAc(b1-3)Gal(b1-4)GlcNAc(b1-3)Gal(b1-4)GlcNAc(b1-3)Gal(b1-4)GlcNAc(b1-2)Man(a1-6)]Man(b1-4)GlcNAc(b1-4)GlcNAc
# Procedure, shortened: as §1
# [10] = system: Gal(b1-4)GlcNAc(b1-3)Gal(b1-4)[Fuc(a1-3)GlcNAc(b1-6)]Gal(b1-4)Glc
# Procedure, shortened: as §1
substance,measurement,setting,value
"GspB (Streptococcus gordonii), Q939N5",glycan array binding signal (z-score),[1],-0.783
same,glycan array binding signal (z-score),[2],-0.739
AgI/II Vhelical-GFP (Streptococcus mutans),glycan array binding signal (z-score),[3],-0.113
same,glycan array binding signal (z-score),[4],6.41
"BambL (Burhholderia ambifaria), Q0B4G1",glycan array binding signal (z-score),[5],-0.314
Epa22,glycan array binding signal (z-score),[6],-0.575
same,glycan array binding signal (z-score),[7],-0.621
same,glycan array binding signal (z-score),[8],-0.173
AgI/IIC123-GFP (Streptococcus mutans),glycan array binding signal (z-score),[3],5
same,glycan array binding signal (z-score),[9],1.82
same,glycan array binding signal (z-score),[8],0.19
"Wza (Escherichia coli), P0A930",glycan array binding signal (z-score),[1],2.94
"SiiE (Salmonella typhimurium), A0A0H3NVH0",glycan array binding signal (z-score),[1],0.446
same,glycan array binding signal (z-score),[10],-0.187
